# Measured values: PubChem BioAssay AID1159580 (chemical genetic matrix, 2015)
# Out of some 5,500 compounds screened, about 2,000 (36%) were called active. About 18% were inconclusive and are not listed. The list shows a part of the results. Values without a mark were called inactive. No stated cut-off is given here; in the data, active means normalized growth mostly below about 0.91 (no sharp cut-off); inconclusive means no clear call, values can overlap the other calls; inactive means mostly above about 0.92.
# Experiment: chemical genetic growth profiling, strain panel (AID 1159580);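 further: tested at 20 µM; growth read once vehicle control cultures reached saturation at 30 °C; 1 = growth at the plate median or of vehicle wells; lower values mean less growth of the strain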
# Conditions: S. cerevisiae deletion strains, growth OD
# [1] = locus YDL101C, strain DUN1, active compounds read low
# [2] = locus YHR030C, strain SLT2, active compounds read low
compound,measurement,setting,value
CC1=CC(C)(C)NC(=S)N1,normalized growth,"locus YAL013W, strain DEP1, active compounds read low",1.01
same,normalized growth,"locus YBR229C, strain ROT2, active compounds read low",1.01
same,normalized growth,[1],1
same,normalized growth,"locus YDR150W, strain NUM1, active compounds read low",0.981
same,normalized growth,"locus YEL061C, strain CIN8, active compounds read low",1.01
same,normalized growth,"locus YGR078C, strain PAC10, active compounds read low",1
same,normalized growth,"locus YGR229C, strain SMI1, active compounds read low",1.02
same,normalized growth,[2],1.06
same,normalized growth,"locus YHR087W, strain rtc3, active compounds read low",1
same,normalized growth,"locus YJR043C, strain POL32, active compounds read low",1
same,normalized growth,"locus YJR075W, strain HOC1, active compounds read low",1.01
same,normalized growth,"locus YKL190W, strain CNB1, active compounds read low",1.01
same,normalized growth,"locus YLR039C, strain RIC1, active compounds read low",1.01
same,normalized growth,"locus YLR058C, strain SHM2 (second series), active compounds read low",1
same,normalized growth,"locus YLR085C, strain ARP6, active compounds read low",0.984
same,normalized growth,"locus YLR262C, strain YPT6, active compounds read low",1.05
same,normalized growth,"locus YML094W, strain GIM5, active compounds read low",0.996
same,normalized growth,"locus YMR219W, strain ESC1, active compounds read low",1
same,normalized growth,"locus YMR263W, strain SAP30, active compounds read low",1.02
same,normalized growth,"locus YNL153C, strain GIM3, active compounds read low",0.997
same,normalized growth,"locus YNL298W, strain CLA4 (second series), active compounds read low",1
same,normalized growth,"locus YNL322C, strain KRE1, active compounds read low",1.01
same,normalized growth,"locus YNR030W, strain Alg12, active compounds read low",1.01
same,normalized growth,"locus YPL055C, strain LGE1, active compounds read low",0.984
same,normalized growth,"locus YPL241C, strain CIN2, active compounds read low",1.03
same,normalized growth,"locus YPR135W, strain CTF4, active compounds read low",1.06
Oc1ccc(-n2nnnc2SCc2ccc(OC(F)(F)F)cc2)cc1,normalized growth,"locus YAR019C, strain CDC15, active compounds read low",0.974
same,normalized growth,"locus YBL105C, strain PKC1, active compounds read low",0.971
same,normalized growth,"locus YBR135W, strain CKS1, active compounds read low",0.979
same,normalized growth,"locus YBR136W, strain MEC1, active compounds read low",0.975
same,normalized growth,"locus YBR160W, strain CDC28, active compounds read low",0.971
same,normalized growth,"locus YDL017W, strain CDC7, active compounds read low",0.982
same,normalized growth,"locus YDL028C, strain MPS1, active compounds read low",0.979
same,normalized growth,[1],0.988
same,normalized growth,"locus YDL108W, strain KIN28, active compounds read low",0.972
same,normalized growth,"locus YDL132W, strain cdc53, active compounds read low",0.984
same,normalized growth,"locus YDL214C, strain PRR2, active compounds read low",0.815
same,normalized growth,"locus YDR052C, strain DBF4, active compounds read low",0.984
same,normalized growth,"locus YDR054C, strain cdc34, active compounds read low",0.968
same,normalized growth,"locus YDR226W, strain ADK1, active compounds read low",0.98
same,normalized growth,"locus YDR477W, strain SNF1, active compounds read low",0.783
same,normalized growth,"locus YER123W, strain YCK3, active compounds read low",0.651
same,normalized growth,"locus YER133W, strain GLC7, active compounds read low",0.767
same,normalized growth,"locus YFL009W, strain cdc4, active compounds read low",0.975
same,normalized growth,"locus YFL029C, strain CAK1, active compounds read low",0.97
same,normalized growth,"locus YFR003C, strain YPI1, active compounds read low",0.98
same,normalized growth,"locus YFR019W, strain FAB1, active compounds read low",0.794
same,normalized growth,"locus YFR028C, strain CDC14, active compounds read low",0.97
same,normalized growth,"locus YGR040W, strain KSS1, active compounds read low",0.747
same,normalized growth,"locus YGR052W, strain FMP48, active compounds read low",0.577 (active)
same,normalized growth,"locus YGR092W, strain DBF2, active compounds read low",0.663
same,normalized growth,[2],0.554 (active)
same,normalized growth,"locus YHR079C, strain IRE1, active compounds read low",0.563
same,normalized growth,"locus YHR082C, strain KSP1, active compounds read low",0.617
same,normalized growth,"locus YHR205W, strain SCH9, active compounds read low",0.867
same,normalized growth,"locus YIL147C, strain SLN1, active compounds read low",0.984
same,normalized growth,"locus YJL095W, strain BCK1, active compounds read low",0.597
same,normalized growth,"locus YJL128C, strain PBS2, active compounds read low",0.932
same,normalized growth,"locus YJL157C, strain FAR1, active compounds read low",0.832
same,normalized growth,"locus YJR016C, strain ILV3, active compounds read low",0.977
same,normalized growth,"locus YJR066W, strain TOR1 (second series), active compounds read low",0.738
same,normalized growth,"locus YJR066W, strain TOR1, active compounds read low",0.647
same,normalized growth,"locus YKL048C, strain ELM1, active compounds read low",0.635 (active)
same,normalized growth,"locus YKL067W, strain YNK1, active compounds read low",0.794
same,normalized growth,"locus YKL101W, strain HSL1, active compounds read low",0.716 (active)
same,normalized growth,"locus YKL193C, strain SDS22, active compounds read low",0.978
same,normalized growth,"locus YKL203C, strain TOR2, active compounds read low",0.803
same,normalized growth,"locus YLR113W, strain HOG1, active compounds read low",0.523 (active)
same,normalized growth,"locus YLR133W, strain CKI1, active compounds read low",0.835
same,normalized growth,"locus YLR403W, strain SFP1, active compounds read low",0.828
same,normalized growth,"locus YML070W, strain DAK1, active compounds read low",0.703
same,normalized growth,"locus YMR001C, strain CDC5, active compounds read low",0.97
same,normalized growth,"locus YMR205C, strain PFK2 (second series), active compounds read low",0.782
same,normalized growth,"locus YMR277W, strain FCP1, active compounds read low",0.981
same,normalized growth,"locus YNL006W, strain LST8, active compounds read low",0.981
same,normalized growth,"locus YNL020C, strain ARK1, active compounds read low",0.805
same,normalized growth,"locus YNL161W, strain CBK1, active compounds read low",0.976
same,normalized growth,"locus YNL183C, strain NPR1, active compounds read low",0.635
same,normalized growth,"locus YNL207W, strain RIO2, active compounds read low",0.97
same,normalized growth,"locus YNL222W, strain SSU72, active compounds read low",0.966
same,normalized growth,"locus YNL307C, strain MCK1 (second series), active compounds read low",0.791
same,normalized growth,"locus YOL078W, strain AVO1, active compounds read low",0.978
same,normalized growth,"locus YOL136C, strain PFK27, active compounds read low",0.75
same,normalized growth,"locus YOR061W, strain CKA2, active compounds read low",0.772
same,normalized growth,"locus YOR119C, strain RIO1, active compounds read low",0.806
same,normalized growth,"locus YOR231W, strain MKK1, active compounds read low",0.509 (active)
same,normalized growth,"locus YOR329C, strain SCD5, active compounds read low",0.986
same,normalized growth,"locus YPL031C, strain PHO85, active compounds read low",0.725
same,normalized growth,"locus YPL153C, strain RAD53, active compounds read low",0.599 (active)
same,normalized growth,"locus YPL204W, strain HRR25, active compounds read low",0.622 (active)
same,normalized growth,"locus YPL209C, strain IPL1, active compounds read low",0.977
same,normalized growth,"locus YPL256C, strain CLN2, active compounds read low",0.467 (active)
same,normalized growth,"locus YPR025C, strain CCL1, active compounds read low",0.975
same,normalized growth,"locus YPR106W, strain ISR1, active compounds read low",0.971
same,normalized growth,"locus YPR111W, strain DBF20, active compounds read low",0.967
same,normalized growth,"strain NNK1, active compounds read low",0.979
same,normalized growth,"strain TSCII, active compounds read low",0.983
